Experiment [1] concerns Zika virus NS2B-NS3 protease. Kind of experiment: Primary screen GU AMC qHTS for Zika virus inhibitors (AID 1347154). Further: nearly all actives have a fitted effect of over 70% in size. Further: potency means the concentration at half of the fitted maximal effect. The gist of the method:
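Unlinked Zika NS2B hydrophilic domain–NS3 protease complex at 25 nM in 10 mM Tris-HCl pH 8.0, 0.01% Tween 20, with an AMC peptide substrate. Fluorescence change (340/450 nm) over 15 min at room temperature, normalized to controls, fitted to 4-parameter Hill.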
Background: In qHTS, concentration-response curves come from the screen itself.

The target of experiment [2] is Lysine-specific demethylase 5B (Homo sapiens) (UniProt Q9UGL1). Nature of the experiment: Optimization screen for KDM5B Histone Demethylases FDH coupled qHTS against the LOPAC library (AID 1347166). Further: 0% is about no effect. To be noted: KDM5B demethylation, FDH-coupled NADH fluorescence (FDH is formaldehyde dehydrogenase); at 57.5 µM (top of the series). The gist of the method: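 KDM5BDeltaAP (200nM final) preincubated 10 min with compound, then 12.5uM H3K4Me3, 25uM a-ketoglutarate, ascorbate, Fe(II), NAD+ and FDH added; 50mM HEPES pH 7.5, 0.01% Tween-20. NADH fluorescence (340/450 nm) change over 30 min, room temperature.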
Sequence of Lysine-specific demethylase 5B (Homo sapiens) (Q9UGL1 whole entry, looked up): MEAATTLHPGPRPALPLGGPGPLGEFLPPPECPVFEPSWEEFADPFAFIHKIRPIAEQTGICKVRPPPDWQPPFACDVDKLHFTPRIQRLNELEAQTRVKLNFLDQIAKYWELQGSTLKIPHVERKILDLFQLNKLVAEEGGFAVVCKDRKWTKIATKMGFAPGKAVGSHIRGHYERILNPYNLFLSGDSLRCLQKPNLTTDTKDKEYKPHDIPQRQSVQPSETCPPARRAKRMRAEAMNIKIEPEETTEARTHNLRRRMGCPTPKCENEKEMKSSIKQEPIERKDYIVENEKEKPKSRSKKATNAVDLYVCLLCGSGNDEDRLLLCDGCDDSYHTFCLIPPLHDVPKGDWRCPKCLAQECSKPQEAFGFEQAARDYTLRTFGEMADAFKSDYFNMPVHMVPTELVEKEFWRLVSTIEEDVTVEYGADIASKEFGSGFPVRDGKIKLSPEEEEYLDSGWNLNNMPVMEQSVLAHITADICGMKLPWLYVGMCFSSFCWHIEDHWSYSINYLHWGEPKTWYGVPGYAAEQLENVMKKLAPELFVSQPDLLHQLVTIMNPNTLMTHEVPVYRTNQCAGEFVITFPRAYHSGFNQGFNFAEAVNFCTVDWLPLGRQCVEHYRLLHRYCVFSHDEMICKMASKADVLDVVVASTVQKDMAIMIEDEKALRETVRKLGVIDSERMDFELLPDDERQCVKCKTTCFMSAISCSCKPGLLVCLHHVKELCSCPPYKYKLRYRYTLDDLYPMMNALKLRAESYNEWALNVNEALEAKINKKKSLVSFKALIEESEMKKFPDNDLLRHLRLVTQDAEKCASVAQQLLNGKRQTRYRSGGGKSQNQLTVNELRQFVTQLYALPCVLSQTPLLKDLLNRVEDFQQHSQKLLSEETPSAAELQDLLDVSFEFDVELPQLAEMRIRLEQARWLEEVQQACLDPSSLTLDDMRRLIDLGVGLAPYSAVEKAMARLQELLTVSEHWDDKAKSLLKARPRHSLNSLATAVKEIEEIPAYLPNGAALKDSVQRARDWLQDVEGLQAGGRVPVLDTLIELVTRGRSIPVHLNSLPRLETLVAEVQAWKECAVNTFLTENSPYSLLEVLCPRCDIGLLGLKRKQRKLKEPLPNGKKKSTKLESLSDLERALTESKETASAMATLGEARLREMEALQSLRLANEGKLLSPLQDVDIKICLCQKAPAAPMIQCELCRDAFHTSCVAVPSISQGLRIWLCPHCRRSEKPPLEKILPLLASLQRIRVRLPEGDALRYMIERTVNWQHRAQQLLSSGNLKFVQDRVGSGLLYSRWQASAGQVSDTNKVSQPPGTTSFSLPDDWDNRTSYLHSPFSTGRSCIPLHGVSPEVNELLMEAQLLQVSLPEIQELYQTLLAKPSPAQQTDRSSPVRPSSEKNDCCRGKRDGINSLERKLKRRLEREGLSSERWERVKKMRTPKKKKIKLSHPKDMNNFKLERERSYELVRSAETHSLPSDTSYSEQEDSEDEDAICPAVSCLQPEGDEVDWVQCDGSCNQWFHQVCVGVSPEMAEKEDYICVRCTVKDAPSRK

Experiment [3] is described as follows: Vero cells viability qHTS for Zika virus inhibitors (AID 1347167). Further: on the % scale 0 is the no-effect control and ±100 the full control effect. The gist of the method: (§1)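 Cells seeded at 2.5 x 10^5 cells/mL in DMEM with 4% FBS and attached overnight at 37 degrees C, then exposed to compound for 24 to 48 hours. Viability read as ATP content by CellTiter Glo luminescence.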
The nature of experiment [4]: HepG2 cells viability qHTS for Zika virus inhibitors (AID 1347168). Further: on the % scale 0 is the no-effect control and ±100 the full control effect. An outline of the steps: as §1
The nature of experiment [5]: Confirmatory screen NINDS Rhodamine qHTS for Zika virus inhibitors (AID 1347161). Further: potency means the concentration at half of the fitted maximal effect; nearly all actives have a fitted effect of over 60% in size. The gist of the method:
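In 10 mM Tris-HCl pH 8.0 containing 0.01% Tween 20, linked NS2B-NS3 protease (25 nM final) is exposed to test compounds for 15 min. Cleavage of 1.5 microM Rhodamine110 substrate is tracked by fluorescence over 15 min.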

The subject of experiment [6] is Zika virus NS2B-NS3 protease (linked). Nature of the experiment: 384 well plate NINDS AMC confirmatory qHTS for Zika virus inhibitors (AID 1347163). Further: nearly all actives have a fitted effect of over 50% in size. Further: potency means the concentration at half of the fitted maximal effect. The gist of the method:
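Linked NS2B-NS3 protease (final 5 nM, 30 nM or 60 nM) was preincubated with compounds (final up to 1 mM) for ~15 minutes. Ac-VKTGKR-AMC substrate (final 30 microM) then reacted for 25 minutes at room temperature in the dark. Fluorescence (ex 355/em 460 nm) was normalized to no-enzyme and no-inhibitor controls.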

In experiment [7] the test system is Zika virus NS2B-NS3 protease (linked construct). Nature of the experiment: 384 well plate NINDS Rhodamine confirmatory qHTS for Zika virus inhibitors (AID 1347164).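 Further: fluorescence from protease cleavage of Ac-LKRR-rhodamine 110 substrate; nearly all actives have a fitted effect of over 65% in size.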 Further: potency means the concentration at half of the fitted maximal effect. An outline of the steps: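 Enzyme (final 5/30/60 nM) + cpd (DMSO), ~15 min; add Ac-LKRR-Rd 10 microM final; 25 min RT, dark; FI ex 485/em 538; normalized to no-enzyme, no-inhibitor ctrls; aprotinin intraplate ctrl.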

Experiment [8] is described as follows: ZIKV-mCherry secondary qHTS for Zika virus inhibitors (AID 1347158). Further: top concentration of the series differs between compounds. An outline of the steps: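 Vero, 5,000 cells/well, o/n 37 °C; cpd pin-transferred in DMSO; ZIKV-mCherry MOI 1, 48-72 h 37 °C; 32% PFA stock fix, Hoechst; imaged 10x DAPI/mCherry; mCherry+ threshold 450 RFU; % infection.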

“And” between values parts separate entries of the source, which are not always exact repeats. Identical values can stand only once. Records with an inconclusive call do not appear. A number with no mark means an inactive call. The source made the active and inactive calls. The call rests on the fitted dose curve; in most records, active means well fitted curve in the direction sought with a large enough effect; inconclusive means small, poorly fitted or top-dose-only effect, or another doubt; inactive means no such curve, though single readings can be large; an effect the other way counts as inactive or inconclusive.

For the compound `NCCNS(=O)(=O)c1cccc2c(Cl)cccc12`, the Potency result in experiment [1] was “inactive”. Moreover, in experiment [2], the activity, negative = inhibition is -9.52%.

As to `CC(C)(CO)Cc1cc(C(C)(C)C)c(O)c(C(C)(C)C)c1`, the Potency result in experiment [1] is “inactive”. Further, in experiment [2], the activity, negative = inhibition is -8.2%.

`CC(C)NC[C@H](O)COc1ccc(CC(N)=O)cc1`: the Potency entry in experiment [1] is “inactive”. The activity, negative = inhibition in experiment [2] is -2.87%.

`Cn1c(=O)c2[nH]c(-c3ccc(S(=O)(=O)O)cc3)nc2n(C)c1=O`: the Potency in experiment [1] is 5.32 µM (active). In addition, the activity, negative = inhibition in experiment [2] is 39.3%. Moreover, the Potency result in experiment [3] is “inactive”. Moreover, the call in experiment [4] was inactive.

Take `O=C(OCCN1CCOCC1)C1(c2ccccc2)CCCCC1`: in experiment [1], the Potency entry was “inactive”. In addition, the activity, negative = inhibition in experiment [2] is -17.1%.

On to `O=[N+]([O-])c1cccc2c(Br)[nH]nc12`, for which, in experiment [1], the Potency entry was “inactive”. Also, in experiment [2], the activity, negative = inhibition is -1.9%.

For `CCCCCCC(=O)OC1CC(C)(C)NC(C)(C)C1`, the Potency entry in experiment [1] was “inactive”. The activity, negative = inhibition in experiment [2] was -0.896%.

As to `NCCCNCCCCNCCCN`, in experiment [1], the Potency result is “inactive”. Also, in experiment [2], the activity, negative = inhibition was -4.41%.

For `CC(/C=C/c1cccc(Oc2ccc(F)cc2)c1)N(O)C(N)=O` (configuration not stated), the Potency result in experiment [1] is “inactive”. The activity, negative = inhibition in experiment [2] was -9.88%.

On to `COc1cc(/C=C(\C#N)C(=O)Nc2nnc(C(F)(F)F)s2)ccc1OCc1ccc(C(F)(F)F)cc1C(F)(F)F`, for which the figures for the Potency in experiment [5] and in experiment [7] were 1.75 µM (active) and 14.1 µM (active), respectively. The Potency result in experiment [6] was “inactive”. The outcome in experiment [4] was inactive.

In the case of `COc1ccccc1N1CCN(CCCCN2C(=O)c3ccccc3C2=O)CC1`, in experiment [1], the Potency entry was “inactive”. Also, in experiment [2], the activity, negative = inhibition was -4.4%.

As to `CNC(=O)c1cc2c(cn1)[nH]c1ccccc12`, in experiment [1], the Potency is 21.2 µM (active) and 18.9 µM (active). In addition, in experiment [3], the Potency entry was “inactive”. The outcome in experiment [4] was inactive.

With `O=c1[nH]c(=S)[nH]c(-c2ccccc2)c1Cc1c(O)ccc2ccccc12`, the Potency entry in experiment [8] and in experiment [3] was “inactive” in each case. Besides, the Potency in experiment [5] was 3.49 µM (active); in experiment [7], 70.8 µM (active). Also, in experiment [2], the activity, negative = inhibition is -27.4%. The outcome in experiment [4] was inactive.

`Nc1ncnc2c1ncn2C1CCCO1` (configuration not stated): the Potency result in experiment [1] is “inactive”. Moreover, the activity, negative = inhibition in experiment [2] is -7.06%.

In the case of `c1ccc(C(NCc2cccnc2)(c2ccccc2)c2ccccc2)cc1`, in experiment [1], the Potency result was “inactive”. Besides, the activity, negative = inhibition in experiment [2] was -13.8%.

Take `CN1CCc2cc(Cl)c(O)cc2[C@@H](c2ccccc2)C1`: the Potency entry in experiment [1] was “inactive”. Moreover, the activity, negative = inhibition in experiment [2] is -3.21%.

As to `O=c1ccn([C@@H]2O[C@H](COP(=O)(O)OP(=O)(O)O)[C@@H](O)[C@H]2O)c(=O)[nH]1`, in experiment [1], the Potency entry was “inactive”. Besides, in experiment [2], the activity, negative = inhibition is -0.701%.

On to `O=C1NC(=O)c2cc(Nc3ccccc3)c(Nc3ccccc3)cc21`, for which the Potency result in experiment [8], in experiment [7] and in experiment [3] was “inactive” throughout. Besides, in experiment [6], the Potency was 12.6 µM (active). In experiment [2], the activity, negative = inhibition was -17.6%. For the same compound, the compound was classed as inactive in experiment [4].

`CC1CNCCN1S(=O)(=O)c1cccc2cnccc12` (configuration not stated): the Potency result in experiment [1] is “inactive”. Further, in experiment [2], the activity, negative = inhibition is -12.8%.

For the compound `CCc1ccc2c(-c3cccc(Cl)c3)nc(=O)n(CC)c2n1`, the Potency result in experiment [1] and in experiment [3] was “inactive” throughout. Further, the compound was classed as inactive in experiment [4].

For the compound `O=S(=O)(c1cccc2c(Cl)cccc12)N1CCCNCC1`, the Potency result in experiment [1] was “inactive”. The activity, negative = inhibition in experiment [2] is 1.08%.

Take `C=CCN1CCc2c(cc(O)c(O)c2Br)[C@@H](c2ccccc2)C1`: in experiment [7], the Potency was 8.91 µM (active).

These data come from PubChem BioAssay (NCATS).
